Results as given in PubChem BioAssay (NCI).
About 83,000 compounds went through this panel and 20% of them were active in at least one assay; those are over-represented in the sample as a whole.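 96-well plates, one dose, 48 hours. Percent growth reported; active if below 10.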 A number with no mark means an inactive call. The source made the active and inactive calls.

Tests used:
Assay in all cases: NCI-60 one-dose screen, 48 h (100 = growth as untreated, 0 = no growth, -100 = all killed)
Settings in all cases: 10 µM unless noted
HCT-15 colon = test system: HCT-15 colon
HT29 colon = test system: HT29 colon
SNB-75 CNS = test system: SNB-75 CNS
SNB-19 CNS = test system: SNB-19 CNS
U251 CNS = test system: U251 CNS
SK-MEL-5 melanoma = test system: SK-MEL-5 melanoma
UACC-62 melanoma = test system: UACC-62 melanoma
LOX IMVI melanoma = test system: LOX IMVI melanoma
SK-MEL-28 melanoma = test system: SK-MEL-28 melanoma
SK-MEL-2 melanoma = test system: SK-MEL-2 melanoma
EKVX NSCLC = test system: EKVX NSCLC
SN12C renal = test system: SN12C renal
UO-31 renal = test system: UO-31 renal
TK-10 renal = test system: TK-10 renal
ACHN renal = test system: ACHN renal
CAKI-1 renal = test system: CAKI-1 renal
A498 renal = test system: A498 renal
CCRF-CEM leukemia = test system: CCRF-CEM leukemia
MOLT-4 leukemia = test system: MOLT-4 leukemia
PC-3 prostate = test system: PC-3 prostate

| SMILES | growth (HCT-15 colon) | growth (HT29 colon) | growth (SNB-75 CNS) | growth (SNB-19 CNS) | growth (U251 CNS) | growth (SK-MEL-5 melanoma) | growth (UACC-62 melanoma) [%] | growth (LOX IMVI melanoma) | growth (SK-MEL-28 melanoma) | growth (SK-MEL-2 melanoma) | growth (EKVX NSCLC) [%] | growth (SN12C renal) | growth (UO-31 renal) | growth (TK-10 renal) | growth (ACHN renal) | growth (CAKI-1 renal) | growth (A498 renal) | growth (CCRF-CEM leukemia) | growth (MOLT-4 leukemia) | growth (PC-3 prostate) |
| --- | --- | --- | --- | --- | --- | --- | --- | --- | --- | --- | --- | --- | --- | --- | --- | --- | --- | --- | --- | --- |
| COc1ccc([C@H]2c3[nH]c4ccccc4c3C[C@H]3C(=O)N(C4CCN(Cc5c(Cl)cccc5Cl)CC4)CC(=O)N23)c(OC)c1 | 92.4% | 103% | 99.3% | 95.5% | 95.8% | 95.7% | 84.1 | 98.6% | 101% | 103% | 86.2 | 91% | 53.7% | 110% | 86.8% | 73.4% | 128% | 94.6% | 86.2% |  |
| CC1(C)[C@@H](O)CC[C@]2(C)[C@H]3CC[C@@H]4[C@H]5[C@H](C(=O)/C=C\c6ccccn6)CC[C@]5(O)CC[C@@]4(C)[C@]3(C)CC[C@@H]12 | 15% | 28% | 26.2% | 48.3% | 37.7% | 54.1% | 41.7 | -21.8% (active) | 51.4% | 77.8% | 42.5 | 50.5% | 50.8% | 77.5% | 32.6% | 33.9% | 22% | -0.82% (active) | -8.46% (active) |  |
| COc1ccc(CCN2C(=O)CSC2=S)cc1 | 56.9% | 104% | 94.6% | 96.6% | 102% |  | 94.2 | 30.3% | 93.9% |  | 96 | 88.8% | 92% | 65.1% | 99.1% | 82.1% |  | 75.3% | 94.6% | 88.8% |
| Nc1nc(-c2cccc([N+](=O)[O-])c2)c(N=Nc2cccc([N+](=O)[O-])c2)s1 | 62% | 94.2% | -8.63% (active) | 20.9% | -43% (active) | 63.9% |  | 13.4% | 61.3% |  | 78.1 | 22.5% | 13.5% | 7.2% (active) | 11.5% | 34.5% |  | 95.2% | 112% | 74.7% |
| COc1cccc(C(=O)Nc2cccc(C#Cc3cccc4[nH]nc(N)c34)c2)c1 | 28.9% | 37.5% | 3.74% (active) | 98.5% | 68% |  | 57.6 | 37% | 67.7% |  | 80.9 | 71.6% | 56.4% | 96.5% | 51% | 52.4% |  | 28.5% |  | 32.7% |
| CN(C)CCNC(=O)c1ccc(-c2nc3ccc4[nH]ncc4c3c3c2CCC3)cc1 | 17.2% | 12.6% | 40.3% | 9.44% (active) | 25.3% | 7.44% (active) |  | -61% (active) | 21.9% | -22.8% (active) | 15.3 | 7.23% (active) | 18.2% | 22.1% | 12.8% |  | -63.6% (active) | 3.51% (active) | 7.28% (active) | 3.49% (active) |
| Cc1ccc2sc3c(c2c1)OC(N)=C(C#N)C3c1ccc(Cl)cc1 (stereo unspecified) | 30.3% | 67.3% | 81.6% | 89.9% | 96.3% |  | 45.7 | 86.9% | 75.2% |  | 70.9 | 93.3% | 75.9% | 97.3% | 87.4% | 60.4% |  | 75.7% |  | 71.1% |
| N#Cc1cnc2ccc(-c3cnc(N)nc3)cc2c1N1CCc2cc(F)c(Cl)cc21 | 4.26% (active) | 11.4% | 19.1% | 12.2% | 10.3% | -92.3% (active) |  | 2.73% (active) | 7.06% (active) | -32.5% (active) |  | 15% | -6.05% (active) | -20.5% (active) | 7.59% (active) | 5.2% (active) | -49.7% (active) | 5.74% (active) | 0.22% (active) | 2.78% (active) |
| Nc1nc(Nc2ccccc2SSc2ccccc2Nc2nc(N)nc(-c3cccc(Br)c3)n2)nc(-c2cccc(Br)c2)n1 | 50.8% | 108% |  | 25.4% | -43.9% (active) | 91.2% | 88.3 | -62.1% (active) | 98.9% | 109% |  | 63.7% | -7.87% (active) | 104% | 50.1% | 21.6% | 72% |  | 52% | 34.7% |
| C[C@@H](Nc1ncnc2ccc(-c3cnc(Cl)c(NS(C)(=O)=O)c3)cc12)c1ccccc1 | 66% | 64.6% |  | 64% | 67.9% | 66.3% | 35.6 | 40.2% | 50.4% | 53.7% | 19.8 | 30.1% | 26.9% | 3.2% (active) | 43.1% | 10.1% | -22.2% (active) | 42.6% | 20.8% |  |
| O=C1Nc2ccccc2/C1=C/c1ccc(CO)n1-c1ccc(Cl)cc1 | 24% | 26.7% |  | 66.1% | 56.4% | 51.9% | 33.9 | 43.5% | 57.7% | 47.7% | 63.6 | 65.2% | 59.2% | 115% | 56.1% | 52.8% | 35.4% | 33% | 26.7% | 53.5% |
| COc1cc(C2N=C(NNc3ccccc3)NC(C)=C2C(C)=O)ccc1O (stereo unspecified) | 81% | 115% |  | 93.3% | 100% | 104% | 43 | 66.3% | 101% | 97.1% | 79.3 | 95.5% | 63.2% | 149% | 63% | 56.8% | 105% | 101% | 89.9% | 84.5% |
| C=C(C=O)[C@@H]1CC[C@]2(CO)CC[C@]3(C)[C@H](CC[C@@H]4[C@@]5(C)CCCNC(C)(C)[C@@H]5CC[C@]43C)[C@@H]12 | -8.29% (active) | -3.52% (active) |  | 79.7% | 29.8% | 78% | 83.2 |  | 47.1% | 99.5% | 88.2 | 54.6% | 78.3% | 125% | 88.9% | 67.5% |  | 2.49% (active) | 28% | 11.4% |
| O=c1[nH]c2ccccc2cc1CSc1ccccc1Nc1nccc(-c2ccc(Cl)cc2)n1 | 101% | 109% |  | 98.8% | 104% | 96.6% | 77.1 | 96.3% | 107% | 113% | 88.6 | 94.9% | 83.3% | 115% | 81.5% | 80.6% | 85.5% | 101% | 100% |  |
| COc1ccccc1-n1cc(C#N)c(N)c1C(=O)c1ccc(Cl)cc1 | 36.2% | 52.8% |  | 69.4% | 91.9% | 60.1% | 46.3 | 67.9% |  | 78.4% | 86.9 | 90% | 77.4% | 107% | 93% |  | 57% | 76.3% | 64.2% | 58% |
| Clc1ccc(N/N=c2/oc3ccccc3cc2-c2cc3ccccc3[nH]2)cc1 | 59.4% | 69.2% |  | 85.4% | 80.2% | 82.5% | 73.9 |  | 97.7% | 108% | 70.2 | 70.9% | 49.7% | 145% | 49.7% | 58.4% |  | 79.7% | 69.6% | 63.9% |
| COc1cc(Cn2cc3c(c2)-c2onc(CN4CCOCC4)c2CC3)cc(OC)c1OC | 97.9% | 104% |  | 97.2% | 102% | 74.9% | 78.8 | 100% | 105% | 104% | 83 | 95.5% | 78.7% | 107% | 99.5% | 94.7% | 114% | 96.9% | 98.3% | 91.6% |
